Screening results (PubChem)
This is a sample that favours compounds with a hit; in the whole collection about 19% have one here.
HepG2 viability = qHTS for Inhibitors of TGF-b: Cytotox Counterscreen; HepG2 CAGA-GFP viability, ATP luminescence, 18 h; Potency, µM (highest dose often 46.1 µM), without a hit: at the highest dose activity change, negative = cytotoxicity, usual class: cytotoxic; actives 0.76% (n = 410,000); AID 588856, 2011; note: potency is the fitted concentration of half-maximal effect
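CellTiter-Glo luminescence gave cytotoxicity after 18 hours at 37 degrees C. The cells were HepG2 CAGA-GFP in 1% FBS DMEM, stimulated with 500 pg/mL TGF-beta after compound addition. %Activity was normalised to no-cell wells (complete cell-killing) and DMSO (no toxicity), and curves were fitted and classified.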
TDP1 cell CPT = qHTS for Inhibitors of human tyrosyl-DNA phosphodiesterase 1 (TDP1): qHTS in cells in presence of CPT; chicken DT40 Tdp1-/-;hTDP1 cells + 20 nM CPT, ATP luminescence, 48 h; Potency, µM (highest dose often 46.2 µM), for inactives: at the highest dose activity change, negative = growth inhibition, most hits filed as inhibitors; actives 12% (n = 420,000); note: potency is the fitted concentration of half-maximal effect; % is set by controls: 0 for no effect and ±100 for the full control effect; nearly all actives have a fitted effect of over 55% in size
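Cell growth measured by CellTiter-Glo luminescence after a minimum 48 h, 37 C compound exposure with 20 nM CPT in Tdp1-knockout DT40 cells stably expressing hTDP1, seeded 400/well; qHTS titration format.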
ASM inhibitor = Inhibitors of Secretory Acid Sphingomyelinase (S-ASM): qHTS | Sphingomyelin phosphodiesterase (Homo sapiens), P17405 | placental ASM, HMU-PC fluorogenic substrate, 60 min | Potency, µM (titrated, usually from 57.5 µM), without a hit: at the highest dose activity change, negative = inhibition, most hits filed as inhibitors | actives 0.006% (n = 340,000); note: potency is the fitted concentration of half-maximal effect
Target sequence (P17405 47-631 limits assumed): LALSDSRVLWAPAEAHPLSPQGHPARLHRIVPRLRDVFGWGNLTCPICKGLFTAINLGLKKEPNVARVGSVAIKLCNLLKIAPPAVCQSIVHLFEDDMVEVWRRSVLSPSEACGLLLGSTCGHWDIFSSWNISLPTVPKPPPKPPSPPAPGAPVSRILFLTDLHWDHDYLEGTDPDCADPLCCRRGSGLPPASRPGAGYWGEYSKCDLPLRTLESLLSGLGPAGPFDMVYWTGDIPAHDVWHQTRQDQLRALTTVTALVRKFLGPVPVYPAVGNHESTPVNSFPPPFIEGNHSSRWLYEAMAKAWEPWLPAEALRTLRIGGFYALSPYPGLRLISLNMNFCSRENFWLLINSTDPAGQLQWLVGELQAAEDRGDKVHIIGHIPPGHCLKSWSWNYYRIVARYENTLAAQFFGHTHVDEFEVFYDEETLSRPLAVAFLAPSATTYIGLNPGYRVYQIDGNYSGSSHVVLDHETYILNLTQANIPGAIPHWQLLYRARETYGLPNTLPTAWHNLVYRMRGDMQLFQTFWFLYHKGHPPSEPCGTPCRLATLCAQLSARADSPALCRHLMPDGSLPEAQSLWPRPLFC
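Fluorescence read-out (Ex 386 nm, Em 447 nm) after stopping the reaction at pH 10. Enzyme: ASM from human placenta; substrate HMU-PC0, 9 uM final; 60 min, 37 °C. Compound preincubation 10 min, ambient temperature.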
DT40 TDP1 no CPT = qHTS for Inhibitors of human tyrosyl-DNA phosphodiesterase 1 (TDP1): qHTS in cells in absence of CPT; DT40 Tdp1-/- hTDP1 cells, no CPT, ATP luminescence, 48 h; Potency, µM (series often up to 46.2 µM), without a hit: at the highest dose activity change, negative = growth inhibition, usual class: inhibitors; actives 15% (n = 420,000); note: potency is the fitted concentration of half-maximal effect; % is set by controls: 0 for no effect and ±100 for the full control effect; nearly all actives have a fitted effect of over 55% in size
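Growth of hTDP1-complemented DT40 Tdp1-knockout cells is measured by ATP luminescence after at least 48 hr compound exposure at 37 °C, with DMSO substituting for the 20 nM CPT used in the parallel screen.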
TGFb SMAD3 inh = qHTS for Inhibitors of TGF-b; actives 1.2% (n = 410,000); AID 588855, 2011; HepG2 CAGA-GFP TGF-b/SMAD3 reporter, GFP fluorescence, 18 h; TGF-beta stimulated, 500 pg/mL final; Potency, µM (top dose mostly 46.1 µM), for the others: at the highest dose activity, negative = inhibition, usual class: inhibitors; note: potency is the fitted concentration of half-maximal effect; % is set by controls: 0 for no effect and ±100 for the full control effect; nearly all actives have a fitted effect of over 65% in size
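TGF-beta reporter screen: HEPG2 CAGA-GFP, 1% FBS, 500 pg/mL TGF-beta final, 18 h; per-cell GFP summed per well; curves fitted and categorized by class.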
IL-1B inflam inh = qHTS for Inhibitors of Inflammasome Signaling: IL-1-beta AlphaLISA Primary Screen | AID 743279, 2014 | activity change, % at 57.5 µM | THP-1 LPS/ATP IL-1B secretion, AlphaLISA, 16 h; active compounds read low | actives 4.7% (n = 360,000); in the data active = activity change below about -50%; inconclusive = mostly about -30% to -49%; note: % is set by controls: 0 for no effect and ±100 for the full control effect
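Secreted IL-1B measured by AlphaLISA bead assay after 16 h compound exposure of THP-1 cells; compounds (final up to 57.5 uM) added 1 h before LPS (250 ng/mL) and ATP (1.25 mM) stimulation; lower signal means less secretion.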
Active calls of the source: *; ? = inconclusive; nt = not tested or not shown. Unless noted, calls come from the whole dose curve; as a rule, active = well fitted curve in the direction sought with a large enough effect; inconclusive = small, poorly fitted or top-dose-only effect, or another doubt; inactive = no such curve, though single readings can be large; an effect the other way counts as inactive or inconclusive.

SMILES	HepG2 viability	TDP1 cell CPT	ASM inhibitor	DT40 TDP1 no CPT	TGFb SMAD3 inh	IL-1B inflam inh
C[C@H]1CN([C@@H](C)CO)S(=O)(=O)c2ccc(C#CC3CC3)cc2O[C@@H]1CN(C)S(C)(=O)=O	-8.5%	-26.5%	nt	?	2.9%	-3.6
O=C(NCCC1=CCCCC1)Nc1ccc2nsnc2c1	-35.8%	?	278.7%	10.3µM*	?	-94.1*
COc1ccc(-c2csc3ncnc(N4CCN(S(=O)(=O)c5ccc(C)c(C)c5)CC4)c23)cc1	0.4%	?	-0.9%	18.4µM*	6.1%	83.9
Cc1ccc(C(=O)N2CCC3CC2c2cc(-c4ccc5c(c4)OCO5)ccc23)cc1 (stereo not drawn)	-5.9%	16.4µM*	-17.2%	13µM*	?	2.9
COc1ccccc1C(C)Nc1nc(-c2cccnc2)nc2ccccc12 (stereo not drawn)	1.9%	18.4µM*	-21.2%	23.1µM*	?	?
Cc1ccc[n+](CC(=O)Nc2ccc([N+](=O)[O-])cc2)c1	-53.9%	10.3µM*	-7.6%	20.6µM*	?	-79.8*
COC(=O)[C@H](CCSC)NC(=O)[C@@H](Cc1cnc[nH]1)NC(=O)OCc1ccccc1	14.2%	1.0%	-0.3%	12.2%	6.3%	16.7
NC(CSC(c1ccccc1)(c1ccccc1)c1cccc2ccccc12)C(=O)O (stereo not drawn)	7.0%	?	-7.1%	?	0.0%	-50.2*
COc1cccc(/C=C/c2ccc3cccc(O)c3n2)c1OC	-30.0%	?	7.8%	16.4µM*	?	34.9
O=C(/C=C/c1ccc(Cl)cc1)Nc1ccc(N2CCCCC2)cc1	7.6%	-13.1%	0.4%	0.2%	17.3%	20.1
Cc1c(CCNC(=O)Cc2ccc(F)cc2)sc2nc(-c3ccc(F)cc3)nn12	-1.3%	?	nt	?	0.1%	nt
CC(=O)C1=C(C)OC(N)=C(C#N)C1c1cc([N+](=O)[O-])ccc1Cl (stereo not drawn)	6.31µM*	4.11µM*	-2.6%	3.66µM*	?	-62.3*
Cc1cccc(NC(=O)c2nc(S(C)(=O)=O)ncc2Cl)c1	20µM*	0.651µM*	nt	0.92µM*	7.94µM*	nt
COc1ccc(CNC(C)CCc2ccccc2)cc1 (stereo not drawn)	-0.1%	?	4.5%	?	8.6%	-8.3
CC1(C(=O)NCC2CC2)Cc2c(-c3cccc(C(N)=O)c3)ccnc2O1 (stereo not drawn)	-2.1%	?	nt	?	10.7%	13.3
O=C(CN1CCN(c2ccc(Cl)cc2)CC1)Nc1ccc(Cl)c(C(F)(F)F)c1	-40.2%	?	nt	16.4µM*	10µM*	nt
CC(=O)N(C)Cc1ccc(C(=O)CSc2nnc(C3CC3)n2C2CC2)cc1	-13.5%	0.3%	4.1%	-20.3%	-17.9%	15.2
Cc1cc(C(=O)NC2CCCc3c2cnn3-c2ccc(C)c(C)c2)no1 (stereo not drawn)	-31.8%	14.6µM*	-2.5%	?	-22.0%	23.2
Cc1ccc(CNc2ccc3c(c2)OCO3)cc1	12.6µM*	?	16.8%	20.6µM*	-0.8%	-93.2*
O=C(COc1ccccc1F)Nc1ccc(Cl)c(-c2nc3ccccc3[nH]2)c1	-22.0%	?	nt	13µM*	?	nt
Cc1ccccc1CNC(=O)c1ccc(Cn2c(SCc3ccccc3)nc3cccnc32)cc1	-33.3%	?	nt	?	-19.2%	nt
